# Test results published in article PMC7862700, “An all-to-all approach to the identification of sequence-specific readers for epigenetic DNA modifications on cytosine”.
# Experiments:
# Assay in all cases: DAPPL (digital affinity profiling via proximity ligation, sequencing); 10 mM Tris-HCl pH 7.5, 50 mM NaCl, 1 mM DTT, 4% glycerol, room temperature, 30 min; GST-TFs on glutathione beads, 16-mer random dsDNA library, 0.1% formaldehyde crosslink after washing; high values mean tight binding
# Settings in all cases: protein: recombinant; tags: N-terminal GST; dsDNA, one strand shown
# FLI1 = target: T1, FLI1 (Homo sapiens, UniProt Q01543 1-452)
# T1 sequence: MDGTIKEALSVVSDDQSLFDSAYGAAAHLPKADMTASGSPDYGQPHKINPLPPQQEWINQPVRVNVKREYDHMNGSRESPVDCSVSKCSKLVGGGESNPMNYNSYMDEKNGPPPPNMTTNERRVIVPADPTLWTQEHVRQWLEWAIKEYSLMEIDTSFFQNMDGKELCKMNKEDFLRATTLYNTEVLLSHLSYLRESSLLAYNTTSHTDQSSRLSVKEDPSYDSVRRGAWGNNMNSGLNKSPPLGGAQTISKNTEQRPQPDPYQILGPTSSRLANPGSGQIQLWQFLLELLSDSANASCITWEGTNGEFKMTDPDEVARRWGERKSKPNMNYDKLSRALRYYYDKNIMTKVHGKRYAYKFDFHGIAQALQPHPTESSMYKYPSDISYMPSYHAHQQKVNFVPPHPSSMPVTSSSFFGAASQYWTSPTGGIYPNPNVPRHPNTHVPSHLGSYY
# Method in brief: (§1)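 Sequencing on an Illumina NextSeq500 followed washing, crosslinking with 0.1% formaldehyde, proximity ligation (BsaI/T4 ligase, 1 h, 37 °C) and PCR amplification of pools that had been incubated for 30 min at room temperature with 200 nmole of a random double-stranded 16-mer DNA library in Tris/NaCl/DTT/glycerol buffer. Each pool held DNA-barcoded human transcription factors, expressed in yeast as GST fusions and captured on glutathione beads, plus a tag-only sample. Binding signal is a hexamer's read frequency for a factor divided by its frequency in the tag-only sample.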
# ELK1 = target: T2, ELK1 (Homo sapiens, UniProt P19419 1-428)
# T2 sequence: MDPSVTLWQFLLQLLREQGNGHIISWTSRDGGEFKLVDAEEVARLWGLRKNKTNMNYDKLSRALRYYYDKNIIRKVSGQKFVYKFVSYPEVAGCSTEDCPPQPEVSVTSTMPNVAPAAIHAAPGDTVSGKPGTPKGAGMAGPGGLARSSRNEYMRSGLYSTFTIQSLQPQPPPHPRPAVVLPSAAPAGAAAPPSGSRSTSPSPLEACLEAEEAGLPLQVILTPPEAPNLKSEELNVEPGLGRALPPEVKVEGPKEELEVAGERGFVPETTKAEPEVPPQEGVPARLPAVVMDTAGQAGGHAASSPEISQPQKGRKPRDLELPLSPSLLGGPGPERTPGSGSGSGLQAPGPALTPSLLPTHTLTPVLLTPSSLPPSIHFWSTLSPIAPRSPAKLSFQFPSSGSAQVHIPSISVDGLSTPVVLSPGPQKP
# Method in brief: as §1
# GABPA = target: T3, GABPA (Homo sapiens, UniProt Q06546 1-454)
# T3 sequence: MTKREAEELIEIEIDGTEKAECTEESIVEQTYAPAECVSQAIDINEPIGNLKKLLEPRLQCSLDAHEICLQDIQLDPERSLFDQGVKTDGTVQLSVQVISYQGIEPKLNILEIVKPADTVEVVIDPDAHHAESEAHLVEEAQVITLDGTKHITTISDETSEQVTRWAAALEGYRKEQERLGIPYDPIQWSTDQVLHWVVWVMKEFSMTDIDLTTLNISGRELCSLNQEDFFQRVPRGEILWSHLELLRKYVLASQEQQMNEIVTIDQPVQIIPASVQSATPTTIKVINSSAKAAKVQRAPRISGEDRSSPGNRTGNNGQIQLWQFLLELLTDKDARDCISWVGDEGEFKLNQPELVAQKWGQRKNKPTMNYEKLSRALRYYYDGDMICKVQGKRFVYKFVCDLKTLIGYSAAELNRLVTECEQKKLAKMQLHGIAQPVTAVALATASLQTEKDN
# Method in brief: as §1
# ERG = target: T4, ERG (Homo sapiens, UniProt P11308 1-479)
# T4 sequence: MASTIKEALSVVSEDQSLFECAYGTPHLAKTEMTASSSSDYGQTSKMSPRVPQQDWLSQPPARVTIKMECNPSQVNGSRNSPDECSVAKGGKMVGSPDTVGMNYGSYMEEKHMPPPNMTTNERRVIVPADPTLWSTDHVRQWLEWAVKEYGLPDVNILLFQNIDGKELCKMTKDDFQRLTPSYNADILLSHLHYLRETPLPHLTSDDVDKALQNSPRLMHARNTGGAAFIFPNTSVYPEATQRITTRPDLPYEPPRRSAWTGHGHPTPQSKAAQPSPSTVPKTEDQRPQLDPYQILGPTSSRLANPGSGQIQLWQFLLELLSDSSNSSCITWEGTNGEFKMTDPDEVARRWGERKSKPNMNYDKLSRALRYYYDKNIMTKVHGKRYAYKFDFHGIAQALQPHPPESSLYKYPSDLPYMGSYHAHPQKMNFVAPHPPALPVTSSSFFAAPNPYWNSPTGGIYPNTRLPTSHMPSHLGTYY
# Method in brief: as §1
# ELF1 = ELF1 (Homo sapiens, UniProt P32519 1-619)
# Method in brief: as §1
# EHF = target: T5, EHF (Homo sapiens, UniProt Q9NZC4 1-300)
# T5 sequence: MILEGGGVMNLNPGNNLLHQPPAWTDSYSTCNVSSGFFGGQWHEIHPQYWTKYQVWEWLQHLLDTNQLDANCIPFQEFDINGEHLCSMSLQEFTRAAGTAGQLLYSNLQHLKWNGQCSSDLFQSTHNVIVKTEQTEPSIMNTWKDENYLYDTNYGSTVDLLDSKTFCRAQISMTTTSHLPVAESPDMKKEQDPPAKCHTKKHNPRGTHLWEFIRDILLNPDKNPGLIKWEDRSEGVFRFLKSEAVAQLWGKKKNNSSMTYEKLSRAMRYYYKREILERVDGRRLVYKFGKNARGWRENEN
# Method in brief: as §1
# SPIB = SPIB (Homo sapiens, UniProt Q01892 1-262)
# Method in brief: as §1
# ELK3 = target: T6, ELK3 (Homo sapiens, UniProt P41970 1-407)
# T6 sequence: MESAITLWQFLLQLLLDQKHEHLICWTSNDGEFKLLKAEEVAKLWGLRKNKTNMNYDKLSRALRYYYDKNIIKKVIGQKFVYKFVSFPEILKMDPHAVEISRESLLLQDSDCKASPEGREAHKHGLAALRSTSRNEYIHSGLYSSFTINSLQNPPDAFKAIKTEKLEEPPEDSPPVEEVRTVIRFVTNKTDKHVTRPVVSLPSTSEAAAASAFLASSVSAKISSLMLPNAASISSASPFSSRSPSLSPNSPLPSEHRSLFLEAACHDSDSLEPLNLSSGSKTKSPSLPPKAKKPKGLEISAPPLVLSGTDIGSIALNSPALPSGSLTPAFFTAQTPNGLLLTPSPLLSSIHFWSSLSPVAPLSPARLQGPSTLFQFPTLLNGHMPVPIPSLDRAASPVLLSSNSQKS
# Method in brief: as §1
# FEV = target: T7, FEV (Homo sapiens, UniProt Q99581 1-238)
# T7 sequence: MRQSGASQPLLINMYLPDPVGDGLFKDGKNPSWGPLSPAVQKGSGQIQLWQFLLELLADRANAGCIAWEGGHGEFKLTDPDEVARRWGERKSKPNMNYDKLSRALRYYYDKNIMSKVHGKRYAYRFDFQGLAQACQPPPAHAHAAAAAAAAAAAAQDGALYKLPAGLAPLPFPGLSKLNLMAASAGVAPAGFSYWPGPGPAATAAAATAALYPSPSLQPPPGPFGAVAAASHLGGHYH
# Method in brief: as §1
# ETV5 = ETV5 (Homo sapiens, UniProt P41161 1-510)
# Method in brief: as §1
# SPIC = target: T8, SPIC (Homo sapiens, UniProt Q8N5J4 1-248)
# T8 sequence: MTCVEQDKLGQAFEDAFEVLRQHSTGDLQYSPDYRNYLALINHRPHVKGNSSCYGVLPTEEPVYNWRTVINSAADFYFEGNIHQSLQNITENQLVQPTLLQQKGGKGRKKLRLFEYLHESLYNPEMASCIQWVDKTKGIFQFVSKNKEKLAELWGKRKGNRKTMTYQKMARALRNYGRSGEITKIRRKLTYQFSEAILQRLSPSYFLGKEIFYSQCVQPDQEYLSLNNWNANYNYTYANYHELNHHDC
# Method in brief: as §1
# ETV1 = ETV1 (Homo sapiens, UniProt P50549 1-477)
# Method in brief: as §1
# ERF = target: T9, ERF (Homo sapiens, UniProt P50548 1-548)
# T9 sequence: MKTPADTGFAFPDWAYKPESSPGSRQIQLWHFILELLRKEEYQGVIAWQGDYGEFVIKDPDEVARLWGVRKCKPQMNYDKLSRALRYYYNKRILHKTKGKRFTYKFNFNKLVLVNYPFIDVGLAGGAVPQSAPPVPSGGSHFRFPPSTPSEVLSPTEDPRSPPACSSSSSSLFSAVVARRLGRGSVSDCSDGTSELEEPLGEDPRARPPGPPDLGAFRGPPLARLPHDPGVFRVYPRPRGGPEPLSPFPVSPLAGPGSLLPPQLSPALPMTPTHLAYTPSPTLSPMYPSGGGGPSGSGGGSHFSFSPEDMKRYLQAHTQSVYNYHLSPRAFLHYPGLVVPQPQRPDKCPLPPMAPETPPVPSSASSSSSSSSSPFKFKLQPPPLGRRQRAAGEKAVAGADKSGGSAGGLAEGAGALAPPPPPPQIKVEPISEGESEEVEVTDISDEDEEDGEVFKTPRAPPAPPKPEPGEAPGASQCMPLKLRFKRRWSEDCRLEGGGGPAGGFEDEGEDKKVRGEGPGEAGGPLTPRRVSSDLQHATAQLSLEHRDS
# Method in brief: as §1
# ETV3L = target: T10, ETV3L (Homo sapiens, UniProt Q6ZN32 1-361)
# T10 sequence: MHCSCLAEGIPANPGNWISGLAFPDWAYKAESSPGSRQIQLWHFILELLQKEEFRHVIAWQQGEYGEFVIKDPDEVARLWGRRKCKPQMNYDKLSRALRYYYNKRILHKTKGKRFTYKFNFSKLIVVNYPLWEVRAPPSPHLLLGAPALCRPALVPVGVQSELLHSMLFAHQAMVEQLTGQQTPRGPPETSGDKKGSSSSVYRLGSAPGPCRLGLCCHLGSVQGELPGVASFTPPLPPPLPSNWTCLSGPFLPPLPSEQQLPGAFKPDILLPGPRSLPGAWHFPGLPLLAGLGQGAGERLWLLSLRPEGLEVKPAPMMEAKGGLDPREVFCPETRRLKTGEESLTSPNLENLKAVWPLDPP
# Method in brief: as §1
# ETS2 = target: T11, ETS2 (Homo sapiens, UniProt P15036 1-469)
# T11 sequence: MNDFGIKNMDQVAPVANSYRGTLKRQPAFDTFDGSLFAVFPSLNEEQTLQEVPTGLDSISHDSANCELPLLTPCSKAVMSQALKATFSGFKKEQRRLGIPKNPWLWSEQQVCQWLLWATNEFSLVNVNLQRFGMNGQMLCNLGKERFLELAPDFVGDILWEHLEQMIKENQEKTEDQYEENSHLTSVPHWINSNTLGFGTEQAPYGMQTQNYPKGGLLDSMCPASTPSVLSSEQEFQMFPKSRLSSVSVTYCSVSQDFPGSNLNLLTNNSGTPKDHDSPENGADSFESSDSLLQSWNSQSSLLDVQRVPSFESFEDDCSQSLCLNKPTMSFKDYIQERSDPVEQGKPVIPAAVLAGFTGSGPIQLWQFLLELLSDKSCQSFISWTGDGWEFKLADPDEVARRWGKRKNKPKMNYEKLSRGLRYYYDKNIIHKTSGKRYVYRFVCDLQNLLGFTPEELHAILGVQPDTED
# Method in brief: as §1
# SPDEF = target: T12, SPDEF (Homo sapiens, UniProt O95238 1-335)
# T12 sequence: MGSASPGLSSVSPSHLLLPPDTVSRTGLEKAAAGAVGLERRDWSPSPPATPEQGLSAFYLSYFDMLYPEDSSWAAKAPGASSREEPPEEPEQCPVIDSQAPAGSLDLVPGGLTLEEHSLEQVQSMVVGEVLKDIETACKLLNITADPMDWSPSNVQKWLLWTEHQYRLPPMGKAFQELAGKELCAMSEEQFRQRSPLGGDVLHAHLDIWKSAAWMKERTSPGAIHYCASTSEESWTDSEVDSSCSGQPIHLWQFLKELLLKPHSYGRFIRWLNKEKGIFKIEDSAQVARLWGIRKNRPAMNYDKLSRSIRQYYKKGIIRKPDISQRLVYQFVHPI
# Method in brief: as §1
# ETV3 = target: T13, ETV3 (Homo sapiens, UniProt P41162-2 1-143)
# T13 sequence: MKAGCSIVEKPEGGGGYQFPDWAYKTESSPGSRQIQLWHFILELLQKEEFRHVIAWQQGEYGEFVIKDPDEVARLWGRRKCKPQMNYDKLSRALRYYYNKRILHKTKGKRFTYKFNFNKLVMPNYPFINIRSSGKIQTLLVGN
# Method in brief: as §1
# ETV6 = ETV6 (Homo sapiens, UniProt P41212 1-452)
# Method in brief: as §1
# Sequence of ELF1 (P32519 whole entry): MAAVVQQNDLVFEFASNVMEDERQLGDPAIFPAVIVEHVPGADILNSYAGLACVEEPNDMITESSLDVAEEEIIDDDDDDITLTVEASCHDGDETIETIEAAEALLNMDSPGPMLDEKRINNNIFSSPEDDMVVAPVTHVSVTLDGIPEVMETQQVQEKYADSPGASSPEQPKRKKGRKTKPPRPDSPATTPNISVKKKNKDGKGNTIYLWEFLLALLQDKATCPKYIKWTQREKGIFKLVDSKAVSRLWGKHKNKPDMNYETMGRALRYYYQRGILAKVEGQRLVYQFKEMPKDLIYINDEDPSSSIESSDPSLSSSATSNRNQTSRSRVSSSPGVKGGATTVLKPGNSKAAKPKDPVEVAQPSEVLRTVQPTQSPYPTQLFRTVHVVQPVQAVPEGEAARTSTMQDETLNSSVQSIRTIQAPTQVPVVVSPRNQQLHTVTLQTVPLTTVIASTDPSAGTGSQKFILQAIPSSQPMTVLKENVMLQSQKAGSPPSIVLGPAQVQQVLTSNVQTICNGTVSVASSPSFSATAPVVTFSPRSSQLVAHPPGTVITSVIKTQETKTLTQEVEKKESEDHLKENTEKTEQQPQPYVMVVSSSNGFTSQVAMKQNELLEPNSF
# Sequence of ETV5 (P41161 whole entry): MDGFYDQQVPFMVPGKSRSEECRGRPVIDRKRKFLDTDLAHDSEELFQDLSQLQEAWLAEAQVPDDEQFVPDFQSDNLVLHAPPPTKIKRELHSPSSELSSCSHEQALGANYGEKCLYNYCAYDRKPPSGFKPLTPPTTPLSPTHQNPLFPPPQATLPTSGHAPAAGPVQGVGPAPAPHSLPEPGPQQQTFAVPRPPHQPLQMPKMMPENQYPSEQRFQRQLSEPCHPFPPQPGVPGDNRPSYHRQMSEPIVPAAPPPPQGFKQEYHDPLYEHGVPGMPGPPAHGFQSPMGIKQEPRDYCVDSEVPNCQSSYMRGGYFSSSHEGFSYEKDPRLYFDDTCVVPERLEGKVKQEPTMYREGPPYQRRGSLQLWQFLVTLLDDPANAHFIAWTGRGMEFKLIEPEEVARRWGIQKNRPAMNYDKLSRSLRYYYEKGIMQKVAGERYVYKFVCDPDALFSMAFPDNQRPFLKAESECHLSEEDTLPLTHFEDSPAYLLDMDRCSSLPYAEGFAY
# Sequence of ETV1 (P50549 whole entry): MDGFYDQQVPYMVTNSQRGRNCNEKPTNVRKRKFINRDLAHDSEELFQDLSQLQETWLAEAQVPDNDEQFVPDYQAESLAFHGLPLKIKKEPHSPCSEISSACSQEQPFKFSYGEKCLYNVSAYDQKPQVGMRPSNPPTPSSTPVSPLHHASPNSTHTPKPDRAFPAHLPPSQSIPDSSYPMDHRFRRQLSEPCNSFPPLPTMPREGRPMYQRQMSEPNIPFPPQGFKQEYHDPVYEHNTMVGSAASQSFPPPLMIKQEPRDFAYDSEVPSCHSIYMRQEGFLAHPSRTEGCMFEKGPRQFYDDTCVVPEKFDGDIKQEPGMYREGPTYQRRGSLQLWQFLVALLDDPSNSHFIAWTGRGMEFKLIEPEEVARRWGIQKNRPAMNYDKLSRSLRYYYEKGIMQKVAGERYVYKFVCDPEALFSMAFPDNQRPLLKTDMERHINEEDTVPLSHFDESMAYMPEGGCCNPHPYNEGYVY
# Sequence of ETV6 (P41212 whole entry): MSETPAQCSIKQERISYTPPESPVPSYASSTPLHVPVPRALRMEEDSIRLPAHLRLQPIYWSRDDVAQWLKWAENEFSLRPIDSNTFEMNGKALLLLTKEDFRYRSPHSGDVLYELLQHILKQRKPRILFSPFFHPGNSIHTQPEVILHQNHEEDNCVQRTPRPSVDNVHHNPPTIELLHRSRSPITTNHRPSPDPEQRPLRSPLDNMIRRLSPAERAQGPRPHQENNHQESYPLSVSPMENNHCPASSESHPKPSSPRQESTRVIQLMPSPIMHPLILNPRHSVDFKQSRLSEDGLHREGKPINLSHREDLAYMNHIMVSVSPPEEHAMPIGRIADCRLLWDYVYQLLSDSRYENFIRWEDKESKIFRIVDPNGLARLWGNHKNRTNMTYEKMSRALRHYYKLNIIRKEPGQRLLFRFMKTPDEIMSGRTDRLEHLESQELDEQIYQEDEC
# Sequence of SPIB (Q01892 whole entry): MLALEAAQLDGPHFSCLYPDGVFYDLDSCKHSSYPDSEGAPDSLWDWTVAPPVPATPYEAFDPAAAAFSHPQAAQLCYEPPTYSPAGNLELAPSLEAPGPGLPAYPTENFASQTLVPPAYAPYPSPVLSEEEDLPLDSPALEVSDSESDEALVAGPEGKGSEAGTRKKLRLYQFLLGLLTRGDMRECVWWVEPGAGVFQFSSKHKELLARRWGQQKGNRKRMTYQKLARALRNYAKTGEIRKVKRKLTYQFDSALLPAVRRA
sequence,measurement,setting,value
CAACCG,binding signal,FLI1,"1.11 fold enrichment (6-mer frequency, TF over GST control)"
same,binding signal,ELK1,"1.13 fold enrichment (6-mer frequency, TF over GST control)"
same,binding signal,GABPA,"1 fold enrichment (6-mer frequency, TF over GST control)"
same,binding signal,ERG,"1.11 fold enrichment (6-mer frequency, TF over GST control)"
same,binding signal,ELF1,"1.03 fold enrichment (6-mer frequency, TF over GST control)"
same,binding signal,EHF,"1.06 fold enrichment (6-mer frequency, TF over GST control)"
same,binding signal,SPIB,"1.15 fold enrichment (6-mer frequency, TF over GST control)"
same,binding signal,ELK3,"1.2 fold enrichment (6-mer frequency, TF over GST control)"
same,binding signal,FEV,"1.28 fold enrichment (6-mer frequency, TF over GST control)"
same,binding signal,ETV5,"1.03 fold enrichment (6-mer frequency, TF over GST control)"
same,binding signal,SPIC,"1.02 fold enrichment (6-mer frequency, TF over GST control)"
same,binding signal,ETV1,"1.06 fold enrichment (6-mer frequency, TF over GST control)"
same,binding signal,ERF,"1.03 fold enrichment (6-mer frequency, TF over GST control)"
same,binding signal,ETV3L,"1.09 fold enrichment (6-mer frequency, TF over GST control)"
same,binding signal,ETS2,"1.11 fold enrichment (6-mer frequency, TF over GST control)"
same,binding signal,SPDEF,"1.15 fold enrichment (6-mer frequency, TF over GST control)"
same,binding signal,ETV3,"1.08 fold enrichment (6-mer frequency, TF over GST control)"
same,binding signal,ETV6,"1.13 fold enrichment (6-mer frequency, TF over GST control)"
